# Measurements as given in PubChem BioAssay (NCI).
# About 79,000 compounds went through this panel and 15% of them were active in at least one assay; those are over-represented in the sample as a whole. Unmarked numbers belong to inactive results. Active and inactive are the calls of the source. No stated cut-off is given here; in the data, active means growth inhibition above about 70%; inactive means the rest.
# Assay: NCI Yeast Anticancer Drug Screen. Data for the bub3 strain (AID 167)
# Conditions: S. cerevisiae bub3 mutant strain, at 50.0 µM, active compounds read high
# Description: Growth inhibition of yeast strains with defined genetic alterations is measured as a screen for potential anti-cancer activity. Selected strains with alterations in DNA damage repair or cell cycle control were exposed to compounds and growth inhibition was measured relative to vehicle treated controls. The strain used in this assay is bub3
row,Structure (SMILES),growth inhibition
1,Nc1ccc(I)cn1,14.6%
2,CC(C)(C)c1ccc(-c2nc3ccc(Cl)cc3c(=O)o2)cc1,-17.6%
3,O=C1CCCCCCCCCCC1Sc1ccccc1 (stereo not given),7.3%
4,CCOC(=O)C(=O)Cc1cc(=O)n(C)c2ccccc12,13.9%
5,C=CCNc1ccc(C)cc1,-5%
6,CCN1C2=NCCN2C(=O)c2ccccc21,8.25%
7,Cc1cc2c(C(C)C)c(O)c(O)c(C=Nc3ccccc3O)c2c(O)c1-c1c(C)cc2c(C(C)C)c(O)c(O)c(C=Nc3ccccc3O)c2c1O,-9.75%
8,CN1CCCCC1C[CH2][Sn]([c]1ccccc1)([c]1ccccc1)[c]1ccccc1 (stereo not given),99.2% (active)
9,CCCCCCCCCCCCCCCCCC(=O)[O][Al][O]C(C)C,-19.5%
10,Brc1cccc2c(SCCCCCCSc3c4ccccc4nc4c(Br)cccc34)c3ccccc3nc12,-21%
11,CNC1C(CO)OC(OC)C1O (stereo not given),1.2%
12,CCCCCCCCC[N+]12CC[N+](CCCCCCCCC)(CC1)CC2,8.8%
13,O=C(O)C1CC=CCC1C(=O)Nc1cccc(O)c1 (stereo not given),-40%
14,O=C(O)/C=C/C1CCCCC1,-6.4%
15,COc1ccc(C2CN=NN2c2ccc([N+](=O)[O-])cc2)cc1 (stereo not given),46.1%
16,Cc1nn(-c2ccccc2)c(=O)n2c1nc1ccccc12,26.8%
17,N#CC1=C(N)C(c2ccccc2)(c2ccccc2)CC1,0.4%
18,O=c1/c(=C/c2ccccc2[N+](=O)[O-])sc2nnc(-c3cccnc3)n12,11.8%
19,COc1ccc(C(=O)C[n+]2cc(Br)cc3ccccc32)cc1,-3.05%
20,O=C(O)CC1(c2ccccc2)CCCCC1,46.8%

row,Structure (SMILES),growth inhibition
1,CCOC(=O)c1c(C)[nH]c(=S)c(C#N)c1-c1ccc(Cl)cc1,28.6%
2,Cc1oc2nc(N(C)C)nc(NN)c2c1C,10.2%
3,CCC[C@H]1C(=O)N=C(N)N1C(=O)OCc1ccccc1,-3.3%
4,CCSC(C(OC(C)=O)C(OC(C)=O)C(COC(C)=O)OC(C)=O)n1cnc2c(=S)nc[nH]c21 (stereo not given),-1.55%
5,C(=C\c1ccc(/C=C/c2ccccc2)nn1)/c1ccccc1,0.8%
6,O/N=C1\CCCCC1C(NO)c1ccccc1 (stereo not given),-12.2%
7,COc1cc(C2C(Cl)C(=O)N2NC(=O)c2ccc(N)cc2)ccc1O (stereo not given),-16.4%
8,O=c1[nH]c2cc(Cl)ccc2nc1/C=C(\O)c1cccc2ccccc12,15.1%
9,CCCC(SCC(=O)O)SCC(=O)O,-4.75%
10,NC(=O)C(=O)C(c1ccccc1)c1ccccc1,7.95%
11,Nc1nc2c(C(=O)c3cccs3)nnn2c2cccc(Cl)c12,-14.8%
12,CCc1cccc(CC)c1NC(=O)c1ccc(C)cc1,-1.35%
13,CCCCOC(=O)N1CCCCC1,-14.3%
14,O[C@]12c3ccccc3C1CCCCC2N1CCOCC1 (stereo not given in full),-24.1%
15,CCOC(=O)NCC(C)(C)N(C(=O)OCC)c1ccccc1,-37.8%
16,COc1ccc2c(c1C)OC(C)C2=O (stereo not given),-15.9%
17,CCCCCCC1(/C=C\c2ccccc2Cl)OCCO1,16.9%
18,O=C1CCCC/C1=C1/SC(=Nc2ccccc2)C(=Nc2ccccc2)N1c1ccccc1,19.1%
19,CC(=O)CSCc1ccccn1,22.6%
20,N#CCC(CC#N)C(c1cccc2ccccc12)c1cccc2ccccc12,18.7%
